# Measured values taken from PubChem BioAssay (NCATS).
# Records with an inconclusive call do not appear. Where a call stands in place of a potency, no number is given. Active and inactive are the calls of the source. Calls follow the shape of the dose curve; as a rule, active = well fitted curve in the direction sought with a large enough effect; inconclusive = small, poorly fitted or top-dose-only effect, or another doubt; inactive = no such curve, though single readings can be large; an effect the other way counts as inactive or inconclusive.
# What was measured:
# [1] = NS1 protein of Zika virus - qHTS assay to identify small molecule inhibitors in human HEK 293 cells (AID 1347053); also: series mostly up to about 46 µM; nearly all actives have a fitted effect of over 55% in size
# Outline: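 HEK 293 cells pretreated with compound for 1 h, then infected with ZIKV MR766 (MOI 0.5) for 24 h at 37 C. NS1 detected by TR-FRET with two anti-NS1 antibodies; normalized to uninfected (0%) and infected (100%) wells.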
# [2] = qHTS of pediatric cancer cell lines to identify multiple opportunities for drug repurposing: Primary screen for DAOY cells (AID 1347090); also: nearly all actives have a fitted effect of over 55% in size; also: potency is read from the fitted curve at half-maximal effect
# Outline: (§1)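 Eight- or eleven-point concentration series, 48 h treatment at 37 degrees C in growth media; readout CellTiter-Glo luminescence. Potency and efficacy were taken from the concentration-response curves.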
# [3] = qHTS of pediatric cancer cell lines to identify multiple opportunities for drug repurposing: Primary screen for SJ-GBM2 cells (AID 1347091)
# Outline: as §1
# [4] = qHTS of pediatric cancer cell lines to identify multiple opportunities for drug repurposing: Primary screen for A673 cells (AID 1347092); also: nearly all actives have a fitted effect of over 45% in size; also: potency is read from the fitted curve at half-maximal effect
# Outline: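 A673 cells (500-1,000 cells/well in growth media) were pre-incubated 5 h at 37 degrees C, then exposed to compounds for 48 h. Viability was read as CellTiter-Glo luminescence; concentration-response curves came directly from the primary screen.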
# [5] = qHTS of pediatric cancer cell lines to identify multiple opportunities for drug repurposing: Primary screen for SK-N-MC cells (AID 1347093); also: series mostly up to about 46 µM
# Outline: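 Metabolically active cells were quantified by ATP-dependent luminescence (CellTiter-Glo, 15 min at room temperature) following 48 h treatment. Cells had been plated at 500-1,000 per well and settled for 5 h beforehand.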
# [6] = qHTS of pediatric cancer cell lines to identify multiple opportunities for drug repurposing: Primary screen for BT-37 cells (AID 1347094); also: potency is read from the fitted curve at half-maximal effect
# Outline: (§2)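 Cells plated at 500-1,000/well in growth medium, compounds added after 5 h. MIPE tested at 11 points (from 0.78 nM), NPC at 8 points (from 0.59 nM). CellTiter-Glo luminescence after 48 h; concentration-response curves from primary screen.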
# [7] = qHTS of pediatric cancer cell lines to identify multiple opportunities for drug repurposing: Primary screen for NB-EBc1 cells (AID 1347095)
# Outline: as §2
# [8] = qHTS of pediatric cancer cell lines to identify multiple opportunities for drug repurposing: Primary screen for U-2 OS cells (AID 1347096); also: nearly all actives have a fitted effect of over 50% in size
# Outline: (§3)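 Cells (500-1,000/well) in growth media were settled 5 h at 37 degrees C, then given compounds for 48 h. Viability was read as CellTiter-Glo luminescence. Primary runs used MIPE at 11 points (0.78 nM-46 µM) and NPC at 8 points (0.59 nM-46 µM); follow-ups used 11 points.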
# [9] = qHTS of pediatric cancer cell lines to identify multiple opportunities for drug repurposing: Primary screen for SK-N-SH cells (AID 1347098); also: nearly all actives have a fitted effect of over 65% in size; also: potency is read from the fitted curve at half-maximal effect
# Outline: (§4)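 Cells (500-1,000/well) rested 5 h, then received compounds for 48 h; metabolically active cells were measured by CellTiter-Glo luminescence. Final concentrations spanned up to 46 µM (MIPE, 11-point) or 0.59 nM-46 µM (NPC, 8-point) in primary screens, 11-point in follow-ups.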
# [10] = qHTS of pediatric cancer cell lines to identify multiple opportunities for drug repurposing: Primary screen for NB1643 cells (AID 1347099); also: nearly all actives have a fitted effect of over 50% in size; also: potency is read from the fitted curve at half-maximal effect
# Outline: as §2
# [11] = qHTS of pediatric cancer cell lines to identify multiple opportunities for drug repurposing: Primary screen for LAN-5 cells (AID 1347100); also: potency is read from the fitted curve at half-maximal effect
# Outline: as §3
# [12] = qHTS of pediatric cancer cell lines to identify multiple opportunities for drug repurposing: Primary screen for BT-12 cells (AID 1347101); also: nearly all actives have a fitted effect of over 25% in size; also: potency is read from the fitted curve at half-maximal effect
# Outline: as §4
# [13] = qHTS of pediatric cancer cell lines to identify multiple opportunities for drug repurposing: Primary screen for Rh18 cells (AID 1347102); also: nearly all actives have a fitted effect of over 65% in size
# Outline: as §3
# [14] = qHTS of pediatric cancer cell lines to identify multiple opportunities for drug repurposing: Primary screen for OHS-50 cells (AID 1347103); also: nearly all actives have a fitted effect of over 40% in size; also: potency is read from the fitted curve at half-maximal effect
# Outline: as §4
# [15] = qHTS of pediatric cancer cell lines to identify multiple opportunities for drug repurposing: Primary screen for Saos-2 cells (AID 1347097); also: nearly all actives have a fitted effect of over 40% in size
# Outline: as §2
# [16] = qHTS of pediatric cancer cell lines to identify multiple opportunities for drug repurposing: Primary screen for TC32 cells (AID 1347089); also: nearly all actives have a fitted effect of over 60% in size
# Outline: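 Luminescent CellTiter-Glo read-out of metabolically active TC32 cells after 48 h compound exposure. Primary: MIPE 11-point, 0.78 nM–46 µM; NPC 8-point, 0.59 nM–46 µM. Confirmatory: 11-point dilutions.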
SMILES,Potency [1],Potency [2],Potency [3],Potency [4],Potency [5],Potency [6],Potency [7],Potency [8],Potency [9],Potency [10],Potency [11],Potency [12],Potency [13],Potency [14],Potency [15],Potency [16]
O=S(=O)(O)c1ccc(O)cc1,inactive,inactive,inactive,inactive,inactive,inactive,inactive,inactive,inactive,inactive,inactive,inactive,inactive,inactive,–,–
CC(C)Cn1cnc2c1c(=O)n(C)c(=O)n2C,inactive,inactive,inactive,inactive,inactive,inactive,inactive,inactive,inactive,inactive,inactive,inactive,inactive,inactive,inactive,–
Cc1cn([C@H]2C[C@H](F)[C@@H](CO)O2)c(=O)[nH]c1=O,inactive,–,inactive,inactive,–,–,–,inactive,inactive,inactive,inactive,inactive,inactive,inactive,inactive,inactive
CC(=O)N[C@@H](CCC(=O)O)C(=O)O,inactive,inactive,inactive,inactive,inactive,inactive,inactive,inactive,inactive,inactive,inactive,inactive,inactive,–,inactive,–
Oc1ccc(Cl)cc1Cc1cc(Cl)ccc1O,inactive,21.1 µM (active),–,–,–,19.5 µM (active),–,–,17.2 µM (active),9.44 µM (active),–,27.6 µM (active),–,9.78 µM (active),–,–
CCN(CC)CCOc1ccccc1C(=O)CCc1ccccc1,–,inactive,inactive,inactive,inactive,inactive,inactive,inactive,–,inactive,inactive,inactive,inactive,–,–,inactive
Cc1ccc(O)c([C@H](CCN(C(C)C)C(C)C)c2ccccc2)c1,inactive,–,inactive,inactive,–,inactive,–,inactive,–,inactive,inactive,inactive,inactive,–,inactive,–
CO[C@H]1C=CO[C@@]2(C)Oc3c(C)c(O)c4c(O)c(c(/C=N/N5CCN(C)CC5)c(O)c4c3C2=O)NC(=O)/C(C)=C\C=C[C@H](C)[C@H](O)[C@@H](C)[C@@H](O)[C@@H](C)[C@H](OC(C)=O)[C@@H]1C,inactive,inactive,–,inactive,–,inactive,inactive,–,–,inactive,inactive,–,–,inactive,–,–
CCOc1ccccc1C(N)=O,inactive,inactive,–,inactive,inactive,inactive,inactive,inactive,30.7 µM (active),–,inactive,inactive,inactive,inactive,inactive,–
c1ccc(CC2=NCCN2)cc1,–,inactive,inactive,inactive,–,inactive,inactive,inactive,inactive,inactive,inactive,inactive,inactive,inactive,inactive,inactive
C[N+]1(CC2COC(c3ccccc3)(C3CCCCC3)O2)CCCCC1 (configuration not stated),inactive,inactive,–,inactive,–,–,inactive,inactive,inactive,inactive,inactive,–,inactive,–,inactive,–
CCN(CC)CCOc1ccc2c(c1)C(=O)c1cc(OCCN(CC)CC)ccc1-2,inactive,inactive,–,–,–,–,–,inactive,34.4 µM (active),–,23.7 µM (active),–,–,–,inactive,–
Cc1nc(-c2ccc(Cl)cc2)oc1COC(C)(C)C(=O)O,–,inactive,inactive,inactive,inactive,inactive,inactive,inactive,–,inactive,inactive,inactive,inactive,inactive,inactive,inactive
CCNC(=O)NCc1cccc(Cl)c1,–,inactive,inactive,inactive,inactive,inactive,inactive,inactive,inactive,inactive,inactive,inactive,inactive,–,–,inactive
C#C[C@]1(O)CC[C@H]2[C@@H]3CCC4=CC(=O)CC[C@@H]4[C@H]3CC[C@@]21CC,–,inactive,inactive,inactive,inactive,inactive,inactive,inactive,inactive,inactive,inactive,inactive,inactive,inactive,–,inactive
O=C(O)P(=O)(O)O,–,inactive,inactive,inactive,inactive,inactive,inactive,inactive,inactive,inactive,inactive,inactive,inactive,inactive,–,inactive
O=C(c1ccc(F)cc1)C1CCN(CCn2c(=S)[nH]c3ccccc3c2=O)CC1,inactive,inactive,–,16.8 µM (active),inactive,–,inactive,inactive,–,–,inactive,–,inactive,–,inactive,–
Cl/C(=C\n1cncn1)c1ccc(Cl)cc1Cl,–,inactive,inactive,inactive,inactive,inactive,inactive,inactive,inactive,inactive,inactive,inactive,inactive,inactive,–,inactive
CO[C@]12C[C@@H](COC(=O)c3cncc(Br)c3)CN(C)[C@@H]1Cc1cn(C)c3cccc2c13,–,inactive,inactive,inactive,inactive,inactive,inactive,inactive,–,inactive,inactive,inactive,inactive,inactive,inactive,inactive
